Assay results: PubChem BioAssay AID686979 (National Center for Advancing Translational Sciences (NCATS), 2013)
About 50,000 (12%) of roughly 420,000 compounds were called active. Roughly 26% stayed inconclusive and do not appear here. What follows is part of a selection rich in actives, with near analogues and random picks from the rest. A call without a number means that no potency is given here. Values without a mark were called inactive. Calls come from the whole dose curve; as a rule, active = well fitted inhibition curve with a large enough effect; inconclusive = small, poorly fitted or top-dose-only effect; inactive = flat fitted curve, though single readings scatter.

Assay: qHTS for Inhibitors of human tyrosyl-DNA phosphodiesterase 1 (TDP1): qHTS in cells in presence of CPT; note: nearly all actives have a fitted effect of over 55% in size
Details: chicken DT40 Tdp1-/-;hTDP1 cells + 20 nM CPT, ATP luminescence, 48 h; series mostly up to 46.2 µM
Summary of the method: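 Chicken DT40 Tdp1-/- cells complemented with human TDP1, 400 cells/well, exposed to compounds plus 20 nM camptothecin for at least 48 h at 37 C; viability read as ATP content by CellTiter-Glo luminescence.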
Potency is the fitted concentration of half-maximal effect.

Row | Structure (SMILES) | Potency | activity change, negative = growth inhibition
1 | O=C(Nc1cc2c3c(c1)C1CCCC1CN3CC1CCCC21)c1ccc([N+](=O)[O-])cc1 (centres undefined) | inactive | 
2 | CCc1nnc(SCc2nc(-c3cccc(C)c3)oc2C)c2cc3sc(C)cc3n12 | inactive | 
3 | CCOC(=O)c1c(C)[nH]c2c1-c1ccccc1C(=O)C2=O | 0.517 µM (active) | 
4 | O=C(NCc1ccc2c(c1)OCO2)c1sccc1Br | inactive | 
5 | COc1ccc(/C=C2/C(=O)N(c3ccccc3)N=C2C)c(OC)c1 | inactive | 
6 | COc1cccc2sc(NNC(=O)c3nc4ccccc4s3)nc12 | 5.17 µM (active) | 
7 | NS(=O)(=O)c1ccc(N2C(=O)C3C4CC(C(Br)C4Br)C3C2=O)cc1 (centres undefined) | inactive | 
8 | Cc1cc(C)cc(NC(=O)N(C)Cc2ccccc2)c1 | inactive | 
9 | O=C(COC(=O)CCCN1C(=O)c2cccc3cccc(c23)C1=O)NC1CCS(=O)(=O)C1 (centres undefined) | inactive | 
10 | Nc1nc(COC(=O)CCC(=O)c2ccc(Cl)cc2)nc(Nc2ccccc2)n1 | inactive | 
11 | O=S(=O)(NCCc1ccc(F)cc1)c1cccc2cccnc12 | inactive | 
12 | CCc1ccc(NC(=O)CN2C(=O)CSC2=O)cc1 | inactive | 
13 | Cc1ccccc1NC(=O)Cc1nc(COC(=O)c2ccc(C(F)(F)F)cc2)cs1 | inactive | 
14 | COC(=O)c1ccc(/C=C/c2c(-c3ccc(OC)cc3)sc3ccccc23)cc1 | 14.6 µM (active) | 
15 | COc1cccc(CC(=O)N2CCCC(CCC(=O)N3CCN(c4ccccn4)CC3)C2)c1 (centres undefined) | inactive | 
16 | C=CCn1c(SCc2ccc(C(=O)NCCO)cc2)nc2ccccc2c1=O | inactive | 
17 | O=C1N[C@H](Cc2ccccc2)C(=O)N[C@H]1Cc1cn(S(=O)(=O)c2ccccc2)c2ccccc12 | 13 µM (active) | 
18 | CCCOc1ccc(C(=O)CCC(=O)OC(C)C(=O)Nc2ccc(NC(C)=O)cc2)cc1 (centres undefined) | inactive | 
19 | Cc1cccc(OCC(=O)Nc2ccccc2F)c1 | inactive | 
20 | O=C(Nc1ccncc1)c1ccccc1[N+](=O)[O-] | inactive | 
21 | COc1ccc(Br)cc1C1CC(=O)Nc2c1c(C)nn2-c1nc(C)cc(C)n1 (centres undefined) | 16.4 µM (active) | 
22 | N#Cc1ccc(Oc2ccc(C(F)(F)F)cc2NC(=O)c2ccc(F)cc2)cc1 | inactive | 
23 | CCOc1cccc(-c2nnc(SCC(=O)NC3CC3)n2C)c1 | inactive | 
24 | COc1cc(OC)cc(C(=O)OCC(=O)Nc2ccc(F)cc2F)c1 | inactive | 
25 | Cc1cccc(NC(=O)N2CCCCCC2)c1C | inactive | 

Row | Structure (SMILES) | Potency | activity change, negative = growth inhibition
26 | COc1cccc(N2CC(C(=O)NCc3n[nH]c(=O)c4ccccc34)CC2=O)c1 (centres undefined) | inactive | 
27 | CC(=O)Nc1ccc(C(=O)Nc2cc(S(=O)(=O)N3CCOCC3)ccc2N2CCOCC2)cc1 | inactive | 
28 | CC(C)c1ccc(NC(=O)Cn2nnc(C(=O)NCCc3ccccc3)c2N)cc1 | inactive | 
29 | Cc1ccc(C2=CSC3=NS(=O)(=O)CCN23)cc1C | inactive | 
30 | CCCC(O)(c1ccc(OC)cc1)C(CN(C)C)c1ccccc1 (centres undefined) | inactive | 
31 | C=CCNC(=O)C1CC2c3ccccc3C1c1ccccc12 (centres undefined) | inactive | 
32 | COc1cc(OC)c2ccc(=O)oc2c1C(CCN1CCN(c2ccccc2)CC1)c1ccc2c(c1)OCO2 (centres undefined) | 23.1 µM (active) | 
33 | CN(CC(=O)Nc1ccccc1C(F)(F)F)C(=O)Cc1ccccc1F | inactive | 
34 | CN(CCc1ccccc1)C(=O)c1cccc(NC(=O)Cc2cccc(NC(=O)C3CCCN(C(=O)C4CCC4)C3)c2)c1 (centres undefined) | 18.4 µM (active) | 
35 | CCCOc1ccccc1C1CC(=O)Nc2cc3c(cc21)OCO3 (centres undefined) | 2.31 µM (active) | 
36 | O=C(CC[C@H]1O[C@@H](n2ccc(=O)[nH]c2=O)[C@H](O)[C@@H]1O)N[C@H](Cc1ccccc1)C(=O)NCc1ccco1 | inactive | 
37 | COc1ccc(CCN2CNc3c(c(=O)n(C)c(=O)n3C)C2)cc1OC | inactive | 
38 | CC(=O)c1sc(N)nc1C | inactive | 
39 | CCc1ccc(OCCCn2c(CCCNC(=O)C3CCCCC3)nc3ccccc32)cc1 | 8.91 µM (active) | 
40 | Cc1noc(C)c1S(=O)(=O)N(C)C[C@H]1Oc2ccc(NC(=O)C3CCCCC3)cc2C(=O)N([C@H](C)CO)C[C@@H]1C | inactive | 
41 | Cc1ccc2oc(=O)c3cnn(CC(=O)NCc4ccccc4Cl)c3c2c1 | inactive | 
42 | CCOc1cccc(/C=N/NC(=S)NCCN2CCOCC2)c1O | 4.11 µM (active) | 
43 | CC(C)C(=O)NCC(c1cccs1)S(=O)(=O)c1ccc(F)cc1 (centres undefined) | inactive | 
44 | Clc1ccc(-c2nnc(-c3ccccc3)nc2N2CCSCC2)cc1 | 16.4 µM (active) | 
45 | O=C(O)c1cc(S(=O)(=O)N(Cc2ccccc2)c2cccc(C(F)(F)F)c2)ccc1Cl | inactive | 
46 | CN(C(=O)COc1ccccc1)c1nnc(-c2ccncc2)s1 | inactive | 
47 | Cc1ccc(CNC(=O)c2cccnc2Cl)cc1 | inactive | 
48 | O=C(Nc1ccccc1)c1nnsc1S(=O)(=O)c1ccc(Cl)cc1 | 4.61 µM (active) | 
49 | COc1ccccc1NC(=O)CCN1CCN(c2ccc(Cl)cc2)CC1 | 14.6 µM (active) | 
50 | O=C(COC(=O)c1ccccc1SCC(=O)NC1CCCCC1)NC1CCCCC1 | inactive | 

Row | Structure (SMILES) | Potency | activity change, negative = growth inhibition
51 | COc1ccc(CNC(=O)c2nnn(CC(=O)Nc3cc(C)cc(C)c3)c2N)cc1 | inactive | 
52 | CCSc1ncc(Cl)c(C(=O)Nc2cc(C)ccc2C)n1 | inactive | 
53 | Cc1cc(=O)oc(C)c1C(=O)NCc1ccc(F)cc1 | inactive | 
54 | CCCN(c1ccc(C)cc1)c1nc(=O)c2cccnc2s1 | inactive | 
55 | O=C(CS(=O)(=O)c1cn(Cc2cccc(F)c2)c2ccccc12)N1CCCCC1 | inactive | 
56 | Cc1cccc(NC(=O)c2cc(S(=O)(=O)N3CCC4(CC3)OCCO4)ccc2F)c1 | inactive | 
57 | CC(=O)Nc1ccc(CN2CCC(Oc3ccc(C(=O)N4CCCC4)cc3)CC2)cc1 | inactive | 
58 | CC(C)CCNC(=O)CCNS(=O)(=O)c1ccc(Cl)cc1 | inactive | 
59 | Cc1ccc(S(=O)(=O)N2[C@@H](c3ccc(Br)cc3)C(C(=O)O)=C[C@H]2CC2CCCC2)cc1 | inactive | 
60 | C=CCO/N=C(\C)c1c(O)c(C)c(-c2ccccc2)n(-c2ccccc2)c1=O | inactive | 
61 | CCc1nn(CC(=O)N2CCN(CC)CC2)c(=O)c2cccn12 | inactive | 
62 | Cc1ccc(NC(=O)CCNC(=O)c2ccc([N+](=O)[O-])cc2)cc1S(=O)(=O)N1CCOCC1 | inactive | 
63 | CN1CCN(S(=O)(=O)c2ccc(Nc3ccc(F)cc3)nc2)CC1 | inactive | 
64 | Cc1ccc(C)c(N2C(=O)N(Cc3c(F)cccc3Cl)c3ccccc3S2(=O)=O)c1 | 18.4 µM (active) | 
65 | O=C(C[C@H]1CC[C@H]2[C@@H](COC[C@H](O)CN2C(=O)c2ccccn2)O1)N1CCN(c2ccccc2)CC1 | inactive | 
66 | CSc1nccc(NC(=O)c2ccc(C(C)(C)C)cc2)n1 | 9.2 µM (active) | 
67 | COc1ccc(C(=O)NCCn2nc(C)cc2C)cc1OC1CCN(C(C)=O)CC1 | inactive | 
68 | CN1CCN(S(=O)(=O)c2cccc(C(=O)O)c2)CC1 | inactive | 
69 | COc1cc(C)nc(N2CCCC(C(=O)NCC(C)C)C2)n1 (centres undefined) | inactive | 
70 | Cc1cccc[n+]1CC(=O)c1ccccc1 | inactive | 
71 | O=C(CSc1nnc(SCc2ccc(F)cc2)s1)Nc1ccc(C(=O)O)cc1 | inactive | 
72 | Cc1ccc(S(=O)(=O)/N=C(/Nc2ccccn2)c2ccc(Cl)cc2)cc1 | inactive | 
73 | COc1ccc(C(=O)NCc2cn3ccccc3n2)cc1 | inactive | 
74 | Cc1ccc(S/C(=N\S(=O)(=O)c2ccc(Cl)cc2)c2ccccc2)cc1 | 14.6 µM (active) | 
75 | O=C(NC1CCCCC1)c1cc(C2CC2)on1 | inactive | 

Row | Structure (SMILES) | Potency | activity change, negative = growth inhibition
76 | Cc1ccc(C2(C)NC(=O)N(CC(=O)N3CC(=O)Nc4ccccc43)C2=O)cc1 (centres undefined) | inactive | 
77 | COc1ccc(Cl)cc1NS(=O)(=O)c1cccc(C(=O)NC2CCC(O)CC2)c1 (centres undefined) | inactive | 
78 | COc1ccc(NC(=O)CCC(=O)Nc2cc(OC)c(NC(=O)c3ccco3)cc2OC)c(OC)c1 | inactive | 
79 | Fc1cccc(Cl)c1COc1ccc(-c2nnco2)cc1 | inactive | 
80 | O=C(CCN1CCCCC1)Nc1ccc(F)c(F)c1 | inactive | 
81 | CC(C)(C)c1ccc(C(=O)C[n+]2cccc3cc(Cl)ccc32)cc1 | 5.01 µM (active) | 
82 | C[C@H](NC(=O)CC[C@H]1O[C@@H](n2ccc(=O)[nH]c2=O)[C@H](O)[C@@H]1O)c1cccc2ccccc12 | inactive | 
83 | CCOc1ccc(N(CC)C(=O)C2CCN(S(=O)(=O)c3cccc4nonc34)CC2)cc1 | inactive | 
84 | Cc1ccc(C(=O)Nc2cccc(-c3nc(CNC(=O)c4ccccc4-n4cccn4)c(C)o3)c2)s1 |  | -16.4% [at 9.04 µM]
85 | COc1cc(/C=N/Nc2nc3ccccc3s2)ccc1O | 1.46 µM (active) | 
86 | Cc1cccc(NC(=S)NCc2ccc3[nH]c4c(c3c2)CCCC4)c1 | 23.1 µM (active) | 
87 | COc1ccccc1CNC(=O)CSc1nc(=O)n(Cc2ccncc2)c2c1CCC2 | inactive | 
88 | CC1=NN(C(=O)CCCc2ccccc2)C(O)(C(F)(F)F)C1 (centres undefined) | inactive | 
89 | O=c1c(Cl)c(NC2CC2)cnn1-c1ccccc1 | inactive | 
90 | O=C(Nc1cccc(C(=O)N2CCCC2)c1)c1ccccc1 | inactive | 
91 | CC1CCCCN1CCCNc1ccc(C(CC(N)=O)NC(=O)c2ccccc2)cc1[N+](=O)[O-] (centres undefined) | inactive | 
92 | CCCCc1ccc(S(=O)(=O)NC(=O)C2(C)CCN2C(=O)c2c(C)noc2C)cc1 (centres undefined) | inactive | 
93 | CCOc1ccccc1NC(=O)CCS(=O)(=O)c1cccc2nsnc12 | inactive | 
94 | Cc1noc(C)c1C(=O)N1CCOCC1 | inactive | 
95 | O=c1[nH]cnc2c1c(-c1ccccc1)cn2-c1ccc(F)cc1 | inactive | 
96 | COC(=O)C[C@H]1C=C[C@@H](NS(=O)(=O)c2ccc(C)cc2)[C@@H](CO)O1 | inactive | 
97 | Cc1ccc(C)c(NC(=O)CN(C)C(=O)c2ccc3ncsc3c2)c1 | inactive | 
98 | COc1ccc(NC(C)=O)cc1NC(=O)CN1CCN(c2ccccn2)CC1 | inactive | 
99 | Cc1cc(C)c2nc(-c3cccnc3)cc(C(=O)Nc3ccc(S(=O)(=O)Nc4onc(C)c4C)cc3)c2c1 | inactive | 
